Growth inhibition data for 20 compounds are collected here from PubChem BioAssay (NCI).

Experiment [1] can be described thus: NCI Yeast Anticancer Drug Screen. Data for the rad50 strain (AID 155).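 Further: 0% = growth of vehicle-only cultures of the same strain.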 Particulars: S. cerevisiae rad50 strain growth inhibition; at 50.0 µM; stronger effect = higher value. In short, it runs like this: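 Cells are treated with compound, grown, and their growth is then scored against vehicle-only cultures of the same repair-deficient yeast strain.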
Experiment [2] is described as follows: NCI Yeast Anticancer Drug Screen. Data for the mec2-1 strain (AID 157). The conditions noted are these: S. cerevisiae mec2-1 strain, at 50.0 µM, stronger effect = higher value. In short, it runs like this: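 Cells of the genetically defined mec2-1 yeast strain are incubated with test compound. Inhibition of growth is calculated against vehicle-treated controls.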
Experiment [3] in a line: NCI Yeast Anticancer Drug Screen. Data for the sgs1 mgt1 strain (AID 161).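 Further: 0% = growth of cultures given vehicle only.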 The conditions noted are these: S. cerevisiae sgs1 mgt1 strain, at 50.0 µM, stronger effect = higher value. The gist of the method: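 Test agents were incubated with a DNA-repair-mutant yeast strain. Growth was then read and compared against vehicle-treated controls.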
Experiment [4] in a line: NCI Yeast Anticancer Drug Screen. Data for the cln2 rad14 strain (AID 165).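 Further: 0% = growth equal to vehicle treated cultures.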 The conditions noted are these: S. cerevisiae cln2 rad14 strain, at 50.0 µM, stronger effect = higher value. The gist of the method: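 The screen exposed genetically defined yeast (cln2 rad14) to test compounds and scored growth inhibition relative to vehicle-treated controls.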
Experiment [5] in a line: NCI Yeast Anticancer Drug Screen. Data for the bub3 strain (AID 167). Particulars: S. cerevisiae bub3 mutant strain, at 50.0 µM, stronger effect = higher value. The gist of the method: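 Part of a panel of yeast mutants defective in DNA damage repair or cell cycle regulation. Each strain is grown with compound, and inhibition is calculated relative to solvent-treated cultures.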
Experiment [6] is described as follows: NCI Yeast Anticancer Drug Screen. Data for the mlh1 rad18 strain (AID 175). Particulars: S. cerevisiae mlh1 rad18 strain growth inhibition; at 50.0 µM; stronger effect = higher value. The gist of the method:
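Compound-treated yeast growth, normalised to vehicle controls. Strain bears defined DNA repair mutations.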

Each structure is given as a SMILES string. Compounds without any hit were thinned out: in the full panel of roughly 79,000, 15% have a hit. Values without a mark were called inactive. Active and inactive are the calls of the source. No stated cut-off is given here; in the data, active means growth inhibition above about 70%; inactive means the rest.

`c1ccc(C2=C([P+](c3ccccc3)(c3ccccc3)c3ccccc3)CCO2)cc1`: the growth inhibition in experiment [1] is 99% (active); in experiment [2] it was 99.1% (active); in experiment [3], 98.7% (active); in experiment [4] it was 98.2% (active); in experiment [5], 98.3% (active); in experiment [6], 98.8% (active).
`O=C(Cc1ccccc1)NN1C(=O)/C(=C\c2cccc([N+](=O)[O-])c2)SC1=Nc1ccccc1`: the growth inhibition in experiment [1] was -2.7%; in experiment [2], -15.2%; in experiment [3] it was 9.95%; in experiment [4], 17.1%; in experiment [5], -14.8%; in experiment [6] it was 0.85%.
Regarding `O=C(c1ccccc1)C(N=Nc1ccccc1)(c1ccccc1)c1ccccc1`, the growth inhibition in experiment [1] was 4.15%; in experiment [2] it was -6%; in experiment [3] it was -1.8%; in experiment [4], -7.05%; in experiment [5], -0.85%; in experiment [6], 21.6%.
Regarding `COC(=O)C(/C(=N/NC(N)=O)C(=O)Nc1c(C)cccc1C(C)(C)C)c1nc2ccc(Cl)cc2[nH]c1=O` (stereo not given), the growth inhibition was -3.9% in experiment [1]; -15.7% in experiment [2]; -7.4% in experiment [3]; 3.3% in experiment [4]; -11.2% in experiment [5]; 0.1% in experiment [6].
`O=[N+]([O-])c1ccc(-c2csc(NCC3CCCO3)n2)cc1` (stereo not given): the growth inhibition in experiment [1] was 24.3%; in experiment [2], -10.6%; in experiment [3], 49.9%; in experiment [4], 21.1%; in experiment [5] it was 21.6%; in experiment [6], 17.9%.
In the case of `IC1CCC2OC1CCC2I` (stereo not given), the growth inhibition in experiment [1] is 2.8%; in experiment [2] it was 1.75%; in experiment [3], -3.85%; in experiment [4], -8.35%; in experiment [5], -5.05%; in experiment [6], 11.8%.
With `COc1cc(O)c2c(c1)C(=O)c1cc(C)cc(O)c1C2=O`, the growth inhibition in experiment [1] is -15.1%; in experiment [2], -22.9%; in experiment [3] it was -18.6%; in experiment [4], -21.1%; in experiment [5] it was -26.2%; in experiment [6], -10.8%.
As for `CN1C(=O)CC2C(=O)N(Cc3ccccc3)C(=O)C2C1=O` (stereo not given), the growth inhibition was 14% in experiment [1]; -4% in experiment [2]; -0.8% in experiment [3]; 11.6% in experiment [4]; 1.3% in experiment [5]; -2.85% in experiment [6].
Take `Cn1cnc([N+](=O)[O-])c1/N=C/c1ccccc1`: the growth inhibition in experiment [1] is 0.1%; in experiment [2], 2.95%; in experiment [3], -3.95%; in experiment [4] it was -41.3%; in experiment [5], -28.5%; in experiment [6], -6.5%.
Regarding `CCCCCCOC(=O)c1cccc(C)c1`, the growth inhibition is 7.15% in experiment [1]; 4.4% in experiment [2]; 5.8% in experiment [3]; -35% in experiment [4]; 6.85% in experiment [5]; 11.2% in experiment [6].
With `CCN(CC)C1=Nc2ccccc2N(c2ccccc2)C(=S)C1`, the growth inhibition in experiment [1] is 46.9%; in experiment [2], 25.5%; in experiment [3], 30.1%; in experiment [4], 13.9%; in experiment [5], 36.2%; in experiment [6], 51.2%.
Regarding `CC(=O)/C(=C\c1ccccc1F)C(=O)CCN(C)C`, the growth inhibition in experiment [1] was 7.95%; in experiment [2] it was 6.55%; in experiment [3], 8.05%; in experiment [4], 12.2%; in experiment [5] it was 13.6%; in experiment [6], 28.3%.
In the case of `C=CC(C)C(C)C` (stereo not given), the growth inhibition is 3.15% in experiment [1]; 0.4% in experiment [2]; -7.55% in experiment [3]; 4.3% in experiment [4]; 8.65% in experiment [5]; -4.8% in experiment [6].
As to `COC(=O)CCC(=O)CC(=O)C(=O)Nc1ccc(F)cc1`, the growth inhibition in experiment [1] was 3.2%; in experiment [2], 3.75%; in experiment [3], -1.7%; in experiment [4], -2.6%; in experiment [5] it was -15.6%; in experiment [6], 7.75%.
`C(=N/OC(c1ccccc1)(c1ccccc1)c1ccccc1)/c1ccccc1`: the growth inhibition is 13.7% in experiment [1]; 24.2% in experiment [2]; 6.2% in experiment [3]; 7.8% in experiment [4]; 15.8% in experiment [5]; 6.45% in experiment [6].
With `CC(=O)Nc1ccc(OC2=CCN(C)CC2)cc1`, the growth inhibition in experiment [1] was 0.75%; in experiment [2], -16.1%; in experiment [3], 8.85%; in experiment [4] it was 12.7%; in experiment [5], 11.1%; in experiment [6] it was -64.8%.
Regarding `CC(N)C(=O)NC(C)P(=O)(O)O` (stereo not given), the growth inhibition in experiment [1] was 2.7%; in experiment [2], 1.4%; in experiment [3], -7.15%; in experiment [4], -73%; in experiment [5], 9.05%; in experiment [6], 8.2%.
In the case of `CC(=O)CC1CCCC1`, the growth inhibition in experiment [1] is 19.4%; in experiment [2], 0.6%; in experiment [3] it was 19.9%; in experiment [4] it was 15.9%; in experiment [5], 5.3%; in experiment [6], 17.9%.
For `Cc1ccc(S(=O)(=O)NNCCC#N)cc1`, the growth inhibition in experiment [1] was -5%; in experiment [2], 6.05%; in experiment [3], -4.35%; in experiment [4] it was -0.15%; in experiment [5], -4.9%; in experiment [6], 7.75%.
In the case of `Cc1ccc(S(=O)(=O)Oc2ccc(N(CC(=O)O)S(=O)(=O)c3ccc(C)cc3)cc2)cc1`, the growth inhibition in experiment [1] is 45.3%; in experiment [2], 9.8%; in experiment [3], 29.4%; in experiment [4], 11.8%; in experiment [5] it was -1.35%; in experiment [6], 17.5%.
